# Laboratory results from PubChem BioAssay AID492953 (The Scripps Research Institute Molecular Screening Center, 2010).
# In all, about 340,000 compounds went through this assay and about 4,200 (1.2%) were called active. The sample holds actives, similar compounds and a random draw of the others, so the mix is not that of the screen. Unmarked numbers belong to inactive results.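 Rule for the calls: active = inhibition above the mean of all tested compounds plus 3 SD (cut at about 24% in these data); inactive = the rest.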
# Molecular target: Platelet-activating factor acetylhydrolase IB subunit alpha2 (Homo sapiens) (UniProt P68402)
# Assay: PAFAH1B2 enzyme inhibitors, primary screen, biochemical, fluorescence polarization, human (AID 492953);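 note: 0% = enzyme with DMSO and 100% = wells lacking PAFAH1B2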
# Conditions: recombinant PAFAH1B2, FP-rhodamine activity probe, at 3.39 µM, active compounds read high
# Platelet-activating factor acetylhydrolase IB subunit alpha2 (Homo sapiens), sequence (P68402 whole entry, looked up): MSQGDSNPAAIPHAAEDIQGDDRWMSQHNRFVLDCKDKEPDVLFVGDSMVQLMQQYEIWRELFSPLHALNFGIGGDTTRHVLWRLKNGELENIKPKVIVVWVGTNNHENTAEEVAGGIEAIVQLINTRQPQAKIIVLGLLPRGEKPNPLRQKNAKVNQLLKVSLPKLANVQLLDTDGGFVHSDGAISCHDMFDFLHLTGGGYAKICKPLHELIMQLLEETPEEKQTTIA
row,SMILES,inhibition
1,O=C(CNC(=O)Cc1ccccc1)N=Nc1c(O)[nH]c2ccc(Br)cc12,-1.85%
2,CN(C)S(=O)(=O)c1cccc(C(=O)OCC(=O)N2CCCC2=O)c1,0.79%
3,Cc1ccc(S(=O)(=O)N2CCN(S(=O)(=O)N3CCOCC3)CC2)cc1,2.69%
4,COc1cc2c(cc1OC)C(Cc1cc(OC)c(OC)cc1[N+](=O)[O-])=NCC2,0.33%
5,Cc1ccc(C(=O)N/C(=C/c2ccc(-c3cccc([N+](=O)[O-])c3)o2)C(=O)NCCCN(C)C)cc1,1.95%
6,O=c1[nH]c(CCl)nc2cc(-c3ccc(Cl)cc3)sc12,43.4% (active)
7,CN1C(C)(C)CC(NC(=O)CCC(=O)NC2CC(C)(C)N(C)C(C)(C)C2)CC1(C)C,2.28%
8,CC1CC(=S)Nc2ccccc2N1Cc1ccccc1 (stereo unspecified),7.13%
9,O=C(N/N=C/c1cccnc1)c1ccc(NC(=O)c2ccc(F)cc2)cc1,-2.15%
10,Cc1ccc(S(=O)(=O)N2CCN(C)CC2)cc1C(=O)NC1CCCCC1,25.7% (active)
11,Cc1cc2oc(=O)cc(CN3CCN(Cc4ccccc4)CC3)c2cc1C,-2.46%
12,Cc1c(C)c2c(OCC(=O)N[C@@H](C(=O)O)c3ccccc3)cc3c(c2oc1=O)CCC(C)(C)O3,38% (active)
13,CC(=O)c1cccc(NC(=O)N2CCCC2C(=O)NCCc2ccccc2)c1 (stereo unspecified),4.97%
14,O=C1Nc2cc(Cl)c(Cl)cc2N(O)N1c1cc(Cl)cc(Cl)c1,6.99%
15,CCn1cc(C(=O)NC2CCCCCC2)c(=O)c2cc(S(=O)(=O)N3CCCCC3)ccc21,0.07%
16,CSC1=NC2(C)CCCCC2C12C=CC(=O)C=C2 (stereo unspecified),24.6% (active)
17,CC(NC(=O)C1CCCN(S(=O)(=O)c2ccc(-n3cnnn3)cc2)C1)c1ccc(F)cc1 (stereo unspecified),26.6% (active)
18,CC(C)CNC(=O)C1CCCN(S(=O)(=O)c2ccc(-n3cnnn3)cc2)C1 (stereo unspecified),5.01%
19,CSCCC(NC(=O)COc1ccccc1)C(=O)N1CCN(c2cccc(C(F)(F)F)c2)CC1 (stereo unspecified),7.1%
20,CN(C)c1nc(N)nc(CSc2nnnn2-c2cccc3ccccc23)n1,1.2%
21,CC(=O)NCC(=O)N(Cc1ccco1)C1(C(=O)NC2CCCC2)CCCCC1,1.82%

row,SMILES,inhibition
1,CN(CCOc1ccccc1)Cc1nc2cc(Cl)ccc2c(=O)[nH]1,-0.52%
2,O=C(N/N=C\c1cccnc1)c1cc(-c2ccccc2)nc2c(Cl)cccc12,-6.71%
3,CCc1nnc(NC(=O)c2nc3nccc(C)n3n2)s1,7.37%
4,Cc1ccc(NC(=O)N2CCSc3ccccc32)cc1,7.44%
5,O=c1[nH]c(/C=C\c2cccc(C(F)(F)F)c2)nc(O)c1[N+](=O)[O-],27.5% (active)
6,CCOc1cc(/C=C(/C#N)c2ccc(Cl)cc2)cc(Cl)c1OCC(=O)O,71.1% (active)
7,CCCCNC(=O)N(O)C1N(/N=C/c2ccccc2O)C(=S)SC1(C)C (stereo unspecified),4.39%
8,C[C@@H](NC(=O)[C@@H]1Cc2ccccc2CN1)C(=O)NC1CCCC1,1.64%
9,O=C(O)c1cc(S(=O)(=O)N2CCCCCC2)c(Cl)cc1Cl,24.3% (active)
10,COc1ccc(NS(=O)(=O)c2ccc(O)c(C(=O)OCC(=O)NC3CCCCC3)c2)cc1,19.8%
11,COC(=O)c1sccc1NS(=O)(=O)c1ccc(F)cc1F,0.87%
12,O=C(NCc1cccc(Cl)c1)C1=CC=CN2CCS(=O)(=O)N=C12,6%
13,COc1ccc(CCn2nnnc2C(c2ccccc2)N2CCN(C)CC2)cc1OC (stereo unspecified),2.25%
14,NS(=O)(=O)c1ccccc1NC(=O)c1c(O)c2ccccc2[nH]c1=O,2.89%
15,COc1ccc(-c2cc(C(F)(F)F)nc(S(C)(=O)=O)n2)cc1OC,-1.46%
16,O=S1(=O)CCOC[C@H](Cc2ccccc2)N1Cc1ccccc1Br,4.8%
17,O=C(c1cccc(S(=O)(=O)N2CCCCCC2)c1)N1CCN(Cc2ccccc2)CC1,0.99%
18,COc1ccccc1N1CCN(S(=O)(=O)c2ccc(Cl)cc2)CC1,31.7% (active)
19,Cc1cccc(OCCNC(=O)CSc2ccc(C(F)(F)F)cc2[N+](=O)[O-])c1,27.4% (active)
20,COc1ccc(Cl)cc1NC(=O)CCS(=O)(=O)c1ccc(Br)cc1,10%
21,CC1(C)Cc2ccccc2-c2nc(CN3CCOCC3)[nH]c(=O)c21,6.87%

row,SMILES,inhibition
1,O=C(NCCc1c[nH]c2ccccc12)c1cc2ccccc2oc1=O,6.1%
2,COc1ccc2c(c1)c(=Cc1ccc(N(C)C)cc1)c1cc(-c3ccccc3)[n+](C)n12,-27.4%
3,Cc1ccc(C2CC(c3cccc(Br)c3)n3nc(N)nc3N2)cc1 (stereo unspecified),0.4%
4,CCN(C(=O)CN1CCN(Cc2ccccc2)CC1)c1c(N)n(Cc2ccccc2)c(=O)[nH]c1=O,-0.83%
5,O=C(CNC(=O)c1cc(S(=O)(=O)N2CCOCC2)ccc1N1CCCC1)Nc1ccc(F)c(F)c1,-4.31%
6,Cc1ccc(S(=O)(=O)/N=C(/NC(=S)Nc2c(C)n(C)n(-c3ccccc3)c2=O)c2ccccc2)cc1,9.33%
7,Cc1nc2nc(C)c(NS(=O)(=O)c3ccc(C(C)(C)C)cc3)c(=O)n2[nH]1,16.3%
8,CC1CN(Cc2ccccc2)C(=S)NC1=O (stereo unspecified),29.8% (active)
9,CC12c3ccccc3C(c3ccccc31)C1C(=O)N(Cc3cccnc3)C(=O)C12 (stereo unspecified),1.4%
10,CCOC(=O)CN/C=C(\C#N)c1ccc(F)cc1,-0.66%
11,COc1ccc(C(=O)CSc2nnc(NC(=O)C3CC(=O)N(c4cccc(OC)c4)C3)s2)cc1 (stereo unspecified),-6.09%
12,COc1ccc(/C=N/N(C)C2=NS(=O)(=O)c3ccccc32)cc1OC,12%
13,CCOC(=O)N1CCN(c2cc(C)c([N+](=O)[O-])cc2F)CC1,6.77%
14,CC(=O)N(C1=C(Cl)C(=O)c2ccccc2C1=O)c1ccc(C(=O)O)cc1,15.6%
15,Cc1ccc(NC(=S)NCCc2ccc(Cl)cc2)c(C)c1,24.7% (active)
16,CCOc1ccccc1N(CC(=O)NC1CCCCC1)C(=O)CCCC(=O)Nc1ccccn1,2.23%
17,CC(NC(=O)Nc1cccc([N+](=O)[O-])c1)c1ccc2c(c1)OCO2 (stereo unspecified),0.41%
18,COc1cc(CC(=O)Nc2nc(-c3ccc(F)c(F)c3)cs2)cc(OC)c1OC,1.73%
19,CC(C)c1nc(CNC(=O)CC2C(=O)NCCN2Cc2cccc(F)c2F)cs1 (stereo unspecified),3.42%
